# Measured values as given in the supplement of paper PMC6555819.
# Tests used:
# Assay in all cases: PBM binding z-score (relative to random genomic background probes); higher = stronger binding; sequences stand for … in GC…GCGATTGACAGCGTAGAATGAAGG
# [1] = test system: FXR:RXRa (NR concentration 270 nM, RXRa partner concentration 90 nM)
# How it was run: (§1)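 Ligand-free nuclear receptor dimers were bound for 1 h to custom Agilent 4×180K protein-binding microarrays. Detection used antibodies against each partner (one per run). Binding z-scores rest on regression-normalized fluorescence, with random background probes as the reference.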
# [2] = test system: LXRa:RXRa (NR concentration 270 nM, RXRa partner concentration 90 nM)
# How it was run: as §1
# [3] = test system: LXRa homodimer (NR concentration 270 nM)
# How it was run: as §1
# [4] = test system: LXRb:RXRa (NR concentration 270 nM, RXRa partner concentration 90 nM)
# How it was run: as §1
# [5] = test system: LXRb homodimer (NR concentration 270 nM)
# How it was run: as §1
# [6] = test system: PPARa:RXRa (NR concentration 270 nM, RXRa partner concentration 90 nM)
# How it was run: as §1
# [7] = test system: PPARg:RXRa (NR concentration 180 nM, RXRa partner concentration 90 nM)
# How it was run: as §1
# [8] = test system: PPARg:RXRa 270nM:90nM, anti-RXR (NR concentration 270 nM, RXRa partner concentration 90 nM)
# How it was run: as §1
# [9] = test system: PPARg:RXRa 30nM:10nM, anti-RXR (NR concentration 30 nM, RXRa partner concentration 10 nM)
# How it was run: as §1
# [10] = test system: PPARg:RXRa 90nM:30nM, anti-RXR (NR concentration 90 nM, RXRa partner concentration 30 nM)
# How it was run: as §1
Sequence,PBM binding z-score [1],PBM binding z-score [2],PBM binding z-score [3],PBM binding z-score [4],PBM binding z-score [5],PBM binding z-score [6],PBM binding z-score [7],PBM binding z-score [8],PBM binding z-score [9],PBM binding z-score [10]
CGTCAAAGTTCAACTAATGTAACGTAAAGCACGC,7.05,6.09,4.93,4.21,2.34,4.77,4.72,5.26,2.95,4.56
TCTTATAGATCAATAGAGGTTAAGAAAGTGCGCT,1.14,4.21,0.848,2,0.0677,1.92,0.685,2.02,3.21,2.51
ACAGACAGGTGAGTGAAGGTCACTCAGCTGGACG,2.41,2.98,0.517,1.82,-0.302,2.61,1.51,1.98,0.232,1.46
ATATGTAGGTTAAGGTCATTCAGAAAGTAGGGAA,5.54,5.3,3.85,4.59,1.75,5.54,8.49,6.99,5.28,7.39
CCGACTGGGGCAAAGGTTACCATGCTCAGTACGA,1.68,1.51,-0.384,1.97,-0.983,5.76,11,9.85,11.5,11.4
CCTACTGTGCCATTCAGAGGTCATTGATCATATG,2.84,4.75,6.87,4.59,1.67,3.96,1.74,2.71,0.936,1.83
CGAACTAGGTCACCAGGACAGTGCAGAGGTTGGA,4.04,2.7,0.199,1.76,-0.667,5.21,8.59,6.83,4.82,6.44
GATACAGGGTCAGCTTGAGGCCAGAGTATGGAAA,4.2,2.37,-0.58,2.03,-0.747,3.98,2.71,2.81,0.493,1.56
CGATCTAGGTCAAAGGACAGTGAAAGGCGACGTA,4,2.77,-0.0244,1.53,-0.237,5.27,10.3,8.3,8.39,9.24
CGAACTAGGTCGAAGGACAGTGAAAGGCGACGTA,-0.0707,-0.21,-0.395,-0.3,-1.11,2.52,5.13,5.69,2.98,5.61
CGAACTAGGTCACAAGGACAGTGAAGAGGTTGGA,3.87,2.13,0.193,1.57,-0.115,5.01,8.73,7.01,4.93,6.82
AGTCAAAGTTCTTCTAGGTAACGTAAGATATGCT,0.261,-0.366,0.0883,-0.0374,0.0414,0.304,0.844,1.16,0.354,0.549
CGTTCAAGGTCATAGGAGGTCAGTGAAGACAGAT,7.91,7.81,5.4,6.52,1.26,6.19,6.82,6.49,2.97,5.27
ATATGTAGGTTAGCGTCATTCAGAAAGTAGGGAA,0.121,0.529,-0.273,0.174,0.215,2.81,4.14,3.23,1.36,2.32
CGAACTAGGACAAAGGACAGTGAAAGGCGACGTA,-0.156,-0.553,-0.411,-0.765,-0.967,2.45,5.34,5.78,3.93,5.64
CCTACTGGGCGAAGGTCATTGATCAGTCAAAGCA,2.76,2.99,0.677,2.83,-0.515,3.86,3.62,4.54,2.12,4.26
CTAACTAGGTCACCAGGACAGTGAAGAGGTTGGA,4.07,2.77,0.482,1.74,0.0977,5.34,9.24,7.69,5.34,7.49
AGTCAAAGTTCACGAGGTAACGTAAGATTCAGCT,7.1,6.36,3.51,4.18,1.13,5.7,7.78,7.53,4.79,7.08
CAAACTAGGTCACAGAGGGCAAAGTCCGTGCGTA,5.08,4.6,2.26,3.61,0.517,5.45,8.81,7.31,5.42,7.28
AATACAGGATCACTAGGCCAGAGTAGGTACGAAT,-0.102,-0.204,-0.28,-0.407,-0.237,0.128,1.19,0.718,0.264,0.869
GATACAGGGTCAGCTAGAGGGCAGAGTATGGAAA,4.97,3.61,0.31,3.04,-0.0711,4.5,4.11,3.6,0.823,2.38
GCTCGGAGGACAAGGTCAGGGCTTTGTCCGTAGA,2.38,2.11,-0.64,1.71,-0.689,2.95,1.07,1.94,-0.338,0.806
CGAGCTAGGTCAAAGGACAGTGAAAGGCGACGTA,4.09,2.67,-0.157,1.53,-0.726,3.86,5.44,6.04,3.68,5.95
